Source: PubChem BioAssay AID1159580 (chemical genetic matrix, 2015)
Out of some 5,500 compounds screened, about 2,000 (36%) were called active. Inconclusive results (about 18%) are left out. Cut-off read from the data, not from the text of the source: active = normalized growth mostly below about 0.91 (no sharp cut-off); inconclusive = no clear call, values can overlap the other calls; inactive = mostly above about 0.92. The list shows a part of the results.

Test: chemical genetic growth profiling, strain panel (AID 1159580);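 note: tested at 20 µM; growth read once vehicle control cultures reached saturation at 30 °C; 1 = growth at the plate median or of vehicle wells; lower values mean less growth of the strain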
Conditions: growth OD

Measured: normalized growth

COc1ccc(C2C(=O)c3ccccc3C2=O)cc1
inactive: S. cerevisiae deletion strains, locus YJR066W, strain TOR1, stronger effect = lower value 0.897 | S. cerevisiae deletion strains, locus YJR075W, strain HOC1, stronger effect = lower value 0.983 | S. cerevisiae deletion strains, locus YKL009W, strain mrt4, stronger effect = lower value 0.958 | S. cerevisiae deletion strains, locus YKL068W, stronger effect = lower value 0.987 | S. cerevisiae deletion strains, locus YKL085W, strain MDH1 (second series), stronger effect = lower value 0.983 | S. cerevisiae deletion strains, locus YKL085W, strain MDH1, stronger effect = lower value 0.983 | S. cerevisiae deletion strains, locus YKL160W, strain elf1, stronger effect = lower value 0.998 | S. cerevisiae deletion strains, locus YKR001C, strain vps1, stronger effect = lower value 1 | S. cerevisiae deletion strains, locus YKR026C, strain gcn3, stronger effect = lower value 0.96 | S. cerevisiae deletion strains, locus YKR091W, strain srl3, stronger effect = lower value 1.01 | S. cerevisiae deletion strains, locus YLL001W, strain dnm1, stronger effect = lower value 0.997 | S. cerevisiae deletion strains, locus YLL026W, stronger effect = lower value 0.966 | S. cerevisiae deletion strains, locus YLL041C, strain sdh2, stronger effect = lower value 0.982 | S. cerevisiae deletion strains, locus YLR027C, strain aat2, stronger effect = lower value 0.997 | S. cerevisiae deletion strains, locus YLR039C, strain RIC1, stronger effect = lower value 0.993 | S. cerevisiae deletion strains, locus YLR058C, strain SHM2, stronger effect = lower value 0.993 | S. cerevisiae deletion strains, locus YLR102C, strain apc9, stronger effect = lower value 0.989 | S. cerevisiae deletion strains, locus YLR221C, strain rsa3, stronger effect = lower value 1 | S. cerevisiae deletion strains, locus YLR258W, strain gsy2, stronger effect = lower value 1.01 | S. cerevisiae deletion strains, locus YLR262C, strain YPT6 (second series), stronger effect = lower value 0.987 | S. cerevisiae deletion strains, locus YLR262C, strain YPT6, stronger effect = lower value 1.01 | S. cerevisiae deletion strains, locus YLR268W, strain sec22, stronger effect = lower value 1.01 | S. cerevisiae deletion strains, locus YLR320W, strain mms22, stronger effect = lower value 1.02 | S. cerevisiae deletion strains, locus YLR330W, strain CHS5, stronger effect = lower value 1 | S. cerevisiae deletion strains, locus YLR342W, strain FKS1 (second series), stronger effect = lower value 1.02 | S. cerevisiae deletion strains, locus YLR342W, strain FKS1, stronger effect = lower value 1 | S. cerevisiae deletion strains, locus YLR357W, strain rsc2, stronger effect = lower value 1.09 | S. cerevisiae deletion strains, locus YLR370C, strain arc18, stronger effect = lower value 1 | S. cerevisiae deletion strains, locus YLR371W, strain rom2, stronger effect = lower value 1.01 | S. cerevisiae deletion strains, locus YLR384C, strain iki3, stronger effect = lower value 0.992 | S. cerevisiae deletion strains, locus YLR418C, strain cdc73, stronger effect = lower value 0.957 | S. cerevisiae deletion strains, locus YML016C, strain PPZ1, stronger effect = lower value 1.01 | S. cerevisiae deletion strains, locus YML032C, strain rad52, stronger effect = lower value 1.01 | S. cerevisiae deletion strains, locus YML120C, strain ndi1, stronger effect = lower value 0.992 | S. cerevisiae deletion strains, locus YML124C, strain tub3, stronger effect = lower value 0.994 | S. cerevisiae deletion strains, locus YMR058W, strain fet3, stronger effect = lower value 0.979 | S. cerevisiae deletion strains, locus YMR078C, strain ctf18, stronger effect = lower value 0.99 | S. cerevisiae deletion strains, locus YMR125W, strain sto1, stronger effect = lower value 0.994 | S. cerevisiae deletion strains, locus YMR129W, stronger effect = lower value 0.972 | S. cerevisiae deletion strains, locus YMR205C, strain PFK2, stronger effect = lower value 1.01 | S. cerevisiae deletion strains, locus YMR223W, strain ubp8, stronger effect = lower value 0.976 | S. cerevisiae deletion strains, locus YMR231W, strain pep5, stronger effect = lower value 1.02 | S. cerevisiae deletion strains, locus YMR307W, strain GAS1, stronger effect = lower value 1.04 | S. cerevisiae deletion strains, locus YNL067W, strain RPL9B, stronger effect = lower value 0.932 | S. cerevisiae deletion strains, locus YNL071W, strain lat1, stronger effect = lower value 0.986 | S. cerevisiae deletion strains, locus YNL128W, strain TEP1, stronger effect = lower value 0.977 | S. cerevisiae deletion strains, locus YNL153C, strain GIM3, stronger effect = lower value 0.997 | S. cerevisiae deletion strains, locus YNL183C, strain NPR1, stronger effect = lower value 0.882 | S. cerevisiae deletion strains, locus YNL209W, strain ssb2, stronger effect = lower value 0.992 | S. cerevisiae deletion strains, locus YNL233W, strain BNI4, stronger effect = lower value 1 | S. cerevisiae deletion strains, locus YNL248C, strain rpa49, stronger effect = lower value 1.05 | S. cerevisiae deletion strains, locus YNL250W, strain rad50, stronger effect = lower value 0.987 | S. cerevisiae deletion strains, locus YNL271C, strain bni1, stronger effect = lower value 0.983 | S. cerevisiae deletion strains, locus YNL298W, strain CLA4, stronger effect = lower value 0.976 | S. cerevisiae deletion strains, locus YNL307C, strain MCK1, stronger effect = lower value 1.01 | S. cerevisiae deletion strains, locus YNL322C, strain KRE1 (second series), stronger effect = lower value 0.961 | S. cerevisiae deletion strains, locus YNR049C, strain mso1, stronger effect = lower value 0.982 | S. cerevisiae deletion strains, locus YNR052C, strain pop2, stronger effect = lower value 0.987 | S. cerevisiae deletion strains, locus YOL012C, strain htz1 0.937 | S. cerevisiae deletion strains, locus YOL147C, strain pex11, stronger effect = lower value 0.992 | S. cerevisiae deletion strains, locus YOR001W, strain rrp6, stronger effect = lower value 1.02 | S. cerevisiae deletion strains, locus YOR061W, strain CKA2, stronger effect = lower value 0.999 | S. cerevisiae deletion strains, locus YOR069W, strain VPS5, stronger effect = lower value 0.997 | S. cerevisiae deletion strains, locus YOR070C, strain gyp1, stronger effect = lower value 1 | S. cerevisiae deletion strains, locus YOR080W, strain dia2, stronger effect = lower value 1.02 | S. cerevisiae deletion strains, locus YOR083W, strain WHI5, stronger effect = lower value 1.01 | S. cerevisiae deletion strains, locus YOR106W, strain vam3, stronger effect = lower value 1.04 | S. cerevisiae deletion strains, locus YOR136W, strain idh2, stronger effect = lower value 0.984 | S. cerevisiae deletion strains, locus YOR144C, strain elg1, stronger effect = lower value 0.997 | S. cerevisiae deletion strains, locus YOR184W, strain ser1, stronger effect = lower value 0.998 | S. cerevisiae deletion strains, locus YOR231W, strain MKK1, stronger effect = lower value 0.878 | S. cerevisiae deletion strains, locus YOR265W, strain rbl2, stronger effect = lower value 0.995 | S. cerevisiae deletion strains, locus YOR270C, strain vph1, stronger effect = lower value 1.07 | S. cerevisiae deletion strains, locus YOR290C, strain snf2, stronger effect = lower value 1 | S. cerevisiae deletion strains, locus YOR316C, strain cot1, stronger effect = lower value 0.983 | S. cerevisiae deletion strains, locus YPL051W, strain arl3, stronger effect = lower value 1.03 | S. cerevisiae deletion strains, locus YPL078C, strain atp4, stronger effect = lower value 1 | S. cerevisiae deletion strains, locus YPL106C, strain sse1, stronger effect = lower value 1.03 | S. cerevisiae deletion strains, locus YPL240C, strain hsp82, stronger effect = lower value 0.984 | S. cerevisiae deletion strains, locus YPR119W, strain clb2, stronger effect = lower value 0.998 | S. cerevisiae deletion strains, locus YPR141C, strain kar3, stronger effect = lower value 0.977 | S. cerevisiae deletion strains, locus YPR163C, strain tif3, stronger effect = lower value 0.995 | S. cerevisiae deletion strains, locus YPR167C, strain met16, stronger effect = lower value 0.998 | S. cerevisiae deletion strains, strain wtn01, stronger effect = lower value 0.991 | S. cerevisiae strains, strain wild type, stronger effect = lower value 1
active: S. cerevisiae deletion strains, locus YLR113W, strain HOG1, stronger effect = lower value 0.767 | S. cerevisiae deletion strains, locus YPL256C, strain CLN2, stronger effect = lower value 0.817
